Test results as given in PubChem BioAssay AID686978 (National Center for Advancing Translational Sciences (NCATS), 2013).
The campaign covered roughly 420,000 compounds. About 64,000 (15%) were called active. About 27% were inconclusive and are not listed. Only a sample is shown. A number with no mark means an inactive call. Calls come from the whole dose curve; as a rule, active = well fitted inhibition curve with a large enough effect; inconclusive = small, poorly fitted or top-dose-only effect; inactive = flat fitted curve, though single readings scatter.

test: qHTS for Inhibitors of human tyrosyl-DNA phosphodiesterase 1 (TDP1): qHTS in cells in absence of CPT; details: DT40 Tdp1-/- hTDP1 cells, no CPT, ATP luminescence, 48 h; activity change, negative = growth inhibition: at 46.2 µM (top of the series); note: nearly all actives have a fitted effect of over 55% in size
How it was run: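 Readout: luminescence from CellTiter-Glo after 30 min in the dark at RT. Cells: DT40 Tdp1-/- with stable hTDP1, 400/well. Exposure: compounds alone, ≥48 hr, 37 °C.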
% is set by controls: 0 for no effect and ±100 for the full control effect; potency is the fitted concentration of half-maximal effect.

| SMILES | activity change, negative = growth inhibition | Potency |
| --- | --- | --- |
| O=C(NCc1cccc(Cl)c1)C1CCN(c2nnc(N3CCCC3=O)s2)CC1 | 1.66% |  |
| CC(C)(C)C1CCC(=NNC(=O)c2ccc(Br)o2)CC1 (stereo not drawn) | -6.8% |  |
| O=C(Cn1cnc2ccccc2c1=O)NNC(=O)c1ccccc1F | 6.81% |  |
| O=C(O)CCC(=O)Nc1ccc(OCC2CCCO2)cc1 (stereo not drawn) | 8.22% |  |
| COc1ccccc1CNC(=O)CN1CCC(n2cnc3cc(F)ccc32)CC1 | -29.6% |  |
| COc1ccccc1C(c1nnnn1CC1CCCO1)N1CCN(c2ccccc2)CC1 (stereo not drawn) | -0.572% |  |
| CCOC(=O)COc1cc(OCC(=O)OCC)c2c(=O)cc(-c3ccccc3)oc2c1 | -24.5% |  |
| COc1cc(/C=N/Nc2nn3cnnc3c3ccccc23)cc(OC)c1OC |  | 16.4 µM (active) |
| Cc1sc2ncnc(N3CCC(C(=O)Nc4ccc(F)cc4Cl)CC3)c2c1C |  | 23.1 µM (active) |
| CCC1CN(CCNC(=O)c2cccnc2C)Cc2cc(OC)ccc2O1 (stereo not drawn) | -18.7% |  |
| C/C=C1\C2C=C(C)CC1(N)c1ccc(=O)[nH]c1C2 (stereo not drawn) |  | inactive |
| Cc1ccc(S(=O)(=O)C2C(=O)NC3(C)CC2c2ccccc2O3)cc1 (stereo not drawn) | -3.39% |  |
| CC(C)(C)c1cc(C(=O)N/N=C/c2ccc([N+](=O)[O-])s2)n[nH]1 |  | 11.6 µM (active) |
| CCOc1ccc(S(=O)(=O)Nc2ccc(S(=O)(=O)Nc3cc(OC)ccc3OC)cc2)cc1 | -2.25% |  |
| O=C(NCCCN1CCCC1=O)C(=O)NCC1OCCN1S(=O)(=O)c1ccc(Br)cc1 (stereo not drawn) |  | 0.411 µM (active) |
| CN(CC(=O)NC1CCCCC1)S(=O)(=O)c1cccc2cccnc12 | -25.1% |  |
| Cc1ccc(C(=O)NCC2CCCO2)o1 (stereo not drawn) | 13% |  |
| O=C(CN1C(=O)NC2(CCCCCCC2)C1=O)NCc1ccc(F)cc1 | -0.899% |  |
| COc1ccc(-c2noc(-c3ccc(C)cc3)n2)cc1 | -25.9% |  |
| CCOc1ccc(-c2nc(N)ncc2-c2ccccc2OC)c(O)c1 |  | inactive |
| Cc1cc(/C=N/NC(N)=O)c(C)n1C1CCCCC1 | 2.04% |  |
| O=C(NC1CCCCC1)C1c2ccccc2C(=O)N1Cc1ccco1 (stereo not drawn) | 3.48% |  |
| CCOC(=O)c1c(C)[nH]c(=S)c(C#N)c1-c1ccccc1 | -20.4% |  |

| SMILES | activity change, negative = growth inhibition | Potency |
| --- | --- | --- |
| O=C(c1ccc2c(c1)N(Cc1ccccc1)C(=O)c1ccccc1S2(=O)=O)N1CCC(Cc2ccccc2)CC1 |  | 5.8 µM (active) |
| CC(C)(C)NC(=O)Cn1c(SCC(=O)Nc2nccs2)nc2ccccc21 | -4.92% |  |
| CC(=O)c1cccc(NC(=S)N2CCN(S(C)(=O)=O)CC2)c1 | 2.42% |  |
| COc1ccc(COCCN2CCN(S(=O)(=O)c3ccccc3)CCC2=O)cc1 | 5.39% |  |
| C=CCC[C@@H](Cc1ccc(F)cc1)C(=O)OC[C@H](Cc1c[nH]c2ccccc12)NC(=O)[C@@H](CC=C)CC(=O)N(CCO)Cc1ccccc1 |  | 16.4 µM (active) |
| COc1ccc(-c2nnc(SCC(=O)Nc3ccccc3C)o2)cc1OC | -12.8% |  |
| CS(=O)(=O)N1CCC2(CC1)CN(Cc1ccccc1)C2 | 3.71% |  |
| O=C(Nc1ccc([N+](=O)[O-])cc1)c1cnn2c1NC(=C1CC1)C=C2C(F)F | -1.42% |  |
| Cc1cc([N+](=O)[O-])ccc1NS(=O)(=O)c1ccccc1 |  | 23.1 µM (active) |
| CC(=O)Nc1nc(N(C)C)nc(N(C)C)n1 | -5.59% |  |
| CCNC(=O)N1CCNC(=O)C1CC(=O)Nc1ccc(C(=O)OCC)cc1 (stereo not drawn) | 4% |  |
| CN(C)/C=C(/C(=O)c1ccc(Cl)cc1)S(=O)(=O)c1ccccc1 | -7.39% |  |
| C/C(Nc1ccc2oc(=O)ccc2c1)=C1/C(=O)CC2[C@@H]1C2(C)C (stereo partly drawn) | -12.6% [at 9.04 µM] |  |
| O=C(CCn1c(=S)[nH]c2ccccc2c1=O)NCCCN1CCCC1=O | -4.12% |  |
| Cc1ccnc(NC(=O)c2ccco2)n1 | 5.09% |  |
| O=C(Nc1nnc(C2CC2)s1)c1ccccn1 |  | 16.4 µM (active) |
| CCOc1cc(C=NNC(=O)CCCC(=O)NN=Cc2ccc(O)c(OCC)c2)ccc1O | -3.64% |  |
| CCn1c(COc2ccccc2)nnc1SCC(=O)NCc1ccco1 | -37.1% |  |
| CCOc1ccc(CCN2C(=O)c3cccnc3C2=O)cc1OCC | -19.1% |  |
| Cc1ccc(S(=O)(=O)N2CCN=C2SCc2c(F)cccc2Cl)cc1 |  | 11.6 µM (active) |
| O=C(CSc1ncnc2scc(-c3ccccc3)c12)NCc1ccc2c(c1)OCO2 | 4.66% |  |
| CN(NC(=O)C1CC(=O)N(c2ccccc2)C1)C1=NS(=O)(=O)c2ccccc21 (stereo not drawn) | 9.53% |  |
| CCc1ccc(NC(=O)C(C)OC(=O)/C=C/c2cccc([N+](=O)[O-])c2)cc1 (stereo not drawn) | 7.8% |  |

| SMILES | activity change, negative = growth inhibition | Potency |
| --- | --- | --- |
| Cc1ccc(OCCOCCOc2ccc(Br)cc2/C=N\NC(=O)c2ccncc2)cc1 |  | 18.4 µM (active) |
| COc1ccc(OC)c(NC(=O)/C=C/c2ccc(C)o2)c1 | -22.9% |  |
| CCNC(=O)C1CCCN(C(=O)c2cc(F)ccc2C)CC1 (stereo not drawn) | -17.4% |  |
| CCCCNC(=O)N1CCN(S(C)(=O)=O)CC1 | -8.63% |  |
| CC1=Nn2c(nnc2-c2ccccc2)SC1 | -23.9% |  |
| COc1ccc(NC(=O)CCCN2C(=O)CCn3nc(-c4cn(C)c5ccccc45)cc32)cc1OC |  | 23.1 µM (active) |
| COc1ccc(C(=O)N2CCCN(C)CC2)c(OC)c1 | 4.37% |  |
| COc1ccc(NS(=O)(=O)c2ccc(NC(=O)C(C)(C(F)(F)F)C(F)(F)F)cc2)nn1 | 6.95% |  |
| Cc1noc(C)c1NC(=O)Nc1ccc2c(c1)C(=O)N([C@H](C)CO)C[C@H](C)[C@@H](CN(C)C(=O)Nc1ccc(C(F)(F)F)cc1)O2 | -3.6% |  |
| CC1CCCN(C(=O)Cn2c(=O)oc3ccccc32)C1 (stereo not drawn) | -3.54% |  |
| O=C(Nc1cc(-c2nc3ccccc3o2)ccc1Cl)c1cc([N+](=O)[O-])ccc1N1CCOCC1 | -23.6% |  |
| Cc1cccc(C(=O)NNC(=O)CSc2nnc(C(C)C)n2C)c1 | 0.652% |  |
| CCCCCCCCc1c(O)nc(-n2[nH]c(C)c(CCO)c2=O)[nH]c1=O | -8.48% |  |
| Cc1cc(C)cc(NC(=O)CCN2C(=O)c3ccccc3C2=O)c1 | -11.8% |  |
| COc1ccc(-c2ccc3[nH]c4c(c3c2)CCN2C[C@H]3[C@H](C)ON(C)[C@H]3C[C@@H]42)cc1 |  | 20.6 µM (active) |
| CCC(C)N(C)C1CCN(C(=S)Nc2ccc(OC)cc2)CC1 (stereo not drawn) | -3.26% |  |
| O=C(N/N=C/c1ccc([N+](=O)[O-])o1)c1cccc(S(=O)(=O)N2CCOCC2)c1 |  | 18.4 µM (active) |
| O=C1C(c2ccccn2)=[N+]([O-])c2ccccc21 | -7.8% |  |
| C[C@@H]1ON(C)[C@H]2C[C@H]3c4cc(N5CCN(C)CC5)ccc4CCN3C(=O)[C@@H]12 | 0.647% |  |
| CC(=O)Nc1cccc([N+](=O)[O-])c1 | 0.516% |  |
| COc1ccccc1/C=C/C(=O)NC1CC2CCC1C2 (stereo not drawn) | -20.8% |  |
| CCCOc1ccc(Cn2c(O)cc(=O)[nH]c2=O)cc1 | 2.12% |  |
